Source: PubChem (several laboratories)
The list is not random: actives were taken first. Their share in the collection is about 4.1%.
LMP1 NFkB inh: EBV LMP1-driven NF-kappaB luciferase reporter inhibitors, primary screen, cell-based, luminescence, single point | LMP1-induced NF-kappaB luciferase reporter cells | inhibition, % at 12.5 µM | hit rate 0.69% among 350,000 | AID 504558, 2011; in the data active = inhibition above about 41%; inconclusive = no clear call, values can overlap the other calls
TWEAK-Fn14 inh: inhibitors of TWEAK-Fn14 signaling, primary screen, luciferase reporter cells, uHTS; TWEAK-stimulated Fn14 reporter cells, luciferase luminescence, 8 h; inhibition, % at 10 µM; hit rate 2% among 360,000; AID 1159606, 2016; in the data active = inhibition above about 50%
Peg3 promoter: Peg3 promoter-driven luciferase inhibitors, primary screen, cell-based, HeLa, luciferase luminescence; HeLa PEG-Prom luciferase reporter, overnight; inhibition, % at 20 µM; hit rate 1.7% among 360,000; AID 588405, 2011;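 active = inhibition of at least 50% at 20 µM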
Shn3 3UTR inh: reduction of Shn3 3'UTR firefly luciferase signal, primary screen, Schnurri-3 inhibitor project, cell-based, Clone20 osteoblasts, set 2; Clone20 osteoblast Shn3 3'UTR firefly luciferase, 24 h; hit rate 0.52% among 360,000; inhibition, % at 12.5 µM;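 active = mean inhibition of at least 75% with every replicate also reaching 75%; inconclusive = mean inhibition at least 75% but some replicate below; inactive = mean inhibition below 75%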
TROY signal inh: inhibitors of TROY-driven NF-kB signaling, primary screen, Q293 LMP1-TROYcd cells, NF-kB luciferase, uHTS | Q293 LMP1-TROYcd NF-kB luciferase reporter, 4 h | inhibition, % at 10 µM | hit rate 0.98% among 360,000;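 active = compounds whose plate-normalised and pattern-corrected inhibition of the luciferase reporter signal at the single screening dose is 50% or more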
MITF TRPM1 inh: inhibitors of MITF-dependent TRPM1 promoter reporter, primary screen, cell-based, SK-MEL-5, single point, luciferase; inhibition, % at 12.5 µM; hit rate 0.83% among 330,000; SK-MEL-5 TRPM1 promoter luciferase, 24 h;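 active = mean inhibition across replicates of 60% or more, whatever share of single replicates reaches that level; inconclusive = some that reach 60%, reason not given; inactive = mean inhibition across replicates below 60%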
Large screens that a line does not name were inactive.

O=C(CCN1C(=O)C2C3C=CC(C3)C2C1=O)N1CCN(c2ccccc2F)CC1 (centres undefined)	none
O=C(CCN1C(=O)C2C3C=CC(C3)C2C1=O)N1CCN(c2ccccc2Cl)CC1 (centres undefined)	LMP1 NFkB inh 85
Cc1cc(C)cc(OC(=O)COc2ccccc2C)c1	none
COc1cc(F)cc(-c2ccc3c(c2)c(C#Cc2ccsc2)c(-c2cc(OC)cc(OC)c2)n3C)c1	none
CC1(C(=O)NS(=O)(=O)c2cccs2)CCN1C(=O)C1CCCCC1 (centres undefined)	none (no result: LMP1 NFkB inh, MITF TRPM1 inh)
O=S(=O)(Cc1cc(Cl)nc(-c2ccccc2)n1)c1ccccc1	none
CC(C)(Oc1ccc(F)cc1)C(=O)OCC(=O)c1ccc(S(C)(=O)=O)cc1	none
CCN(CC)C1CCN(C(=O)c2cc(COc3ccc(F)cc3Cl)on2)C1 (centres undefined)	none
COc1ccc(-n2c(O)c(/C=C3\C=Nc4ccccc43)c(=O)[nH]c2=O)cc1	none
CC(=O)c1ccc(Nc2cc(C)nc3c(C)cc(C)cc23)cc1	Peg3 promoter 103
O=C(CSc1nc2ccc(NC(=O)c3ccccc3C(=O)O)cc2s1)Nc1ccc(F)c([N+](=O)[O-])c1	none
Cc1cc(NCc2ccccc2)n2ncc(-c3ccccc3)c2n1	none
CC(C)CC(=O)Nc1ccc(-c2nc3ccccc3c(=O)o2)cc1	none
COc1ccc(NC(=O)N2C3CCCC2CC(NC(=O)C2CC2)C3)cc1 (centres undefined)	TWEAK-Fn14 inh 77
O=C(CN(c1ccc(Br)cc1)S(=O)(=O)c1ccc(Cl)c([N+](=O)[O-])c1)NCC1CCCO1 (centres undefined)	TWEAK-Fn14 inh 55, Peg3 promoter 95, MITF TRPM1 inh 85
CN(C)CCCN(C(=O)/C=C/c1cccs1)c1nc2c(F)cccc2s1	Peg3 promoter 105.5
O=C(Nc1cccc(F)c1)C1CCN(C(=O)N2CCOc3ccccc32)CC1	LMP1 NFkB inh 84.2
COc1ccc(NC(=O)C2CCCN2C(=O)NC2CCCCC2)c(OC)c1 (centres undefined)	none
COc1ccc(OCCCN(C)Cc2ccccc2)cc1	TWEAK-Fn14 inh 76
Nc1c(C(=O)NC2CC2)sc2nc3c(c(-c4ccco4)c12)CC/C3=C/c1ccco1	TWEAK-Fn14 inh 83.0
O=C(C=C(O)c1ccc(Cl)cc1)C(=O)NNC(=O)C(O)(c1ccccc1)c1ccccc1	Shn3 3UTR inh 98
Cc1cc(C(=O)CSc2nc3ccccc3[nH]2)c(C)n1Cc1ccco1	TWEAK-Fn14 inh 92, TROY signal inh 81
Cc1ccc2nc(C)c3c(c2c1)OC(C(C)(Cl)Br)C3 (centres undefined)	none
CCOC(=O)[C@]12CCCC=C1N(Cc1ccco1)C(=O)[C@H](CC(=O)NCCCN1CCCC1=O)C2	none (no result: LMP1 NFkB inh, Peg3 promoter, Shn3 3UTR inh, MITF TRPM1 inh)
O=C(NC(=S)Nc1ccc2c(c1)OCCO2)c1ccccc1F	none
Cc1ccc(C)c(OCCC(=O)Nc2ccc(S(=O)(=O)N3CCCC3)cc2)c1	none (no result: MITF TRPM1 inh)
COc1ccccc1OC(C)C(=O)Nc1ccccc1C(=O)NCC1CCCO1 (centres undefined)	none
CCCCCCCn1c(=O)c(C(=O)OC)c(N)c2ccccc21	TWEAK-Fn14 inh 50.5
COc1cccc(NC(=S)N(C)C2CCN(C)CC2)c1	none (no result: LMP1 NFkB inh)
COc1cc([N+](=O)[O-])cc(/C=N/NC(=O)C(C)Nc2cccc3ccccc23)c1O (centres undefined)	TWEAK-Fn14 inh 87, TROY signal inh 57
CCOC(=O)N1CCN(C(=O)C[C@@H]2C[C@@]3(C(=O)OCC)CCC=C3N(Cc3ccccc3)C2=O)CC1	none (no result: LMP1 NFkB inh, Peg3 promoter, Shn3 3UTR inh, MITF TRPM1 inh)
c1ccc(CNc2nc(Oc3ccncc3)c3sccc3n2)cc1	TWEAK-Fn14 inh 99 (no result: LMP1 NFkB inh, MITF TRPM1 inh)
NC(c1csc(Nc2nncc3ccccc23)n1)C1CCCCC1 (centres undefined)	Peg3 promoter 113 (no result: LMP1 NFkB inh, MITF TRPM1 inh)
Cc1ccc(C)c(C(=O)COC(=O)CCN2C(=O)C3C4CCC(C4)C3C2=O)c1 (centres undefined)	none
CCOC(=O)N1CCN(c2ccc(S(=O)(=O)N3CCOCC3)cn2)CC1	none
CNC(=O)NC(=O)C(C)OC(=O)CCCc1nc2ccccc2s1 (centres undefined)	none
Cc1ccccc1NC(=O)c1cc(C(=O)c2cc(Cl)ccc2O)cn(-c2ccccc2C)c1=O	TWEAK-Fn14 inh 87
COc1ccc(F)cc1-c1cc(C(=O)NCc2cccc(Cl)c2)[nH]n1	none (no result: LMP1 NFkB inh, MITF TRPM1 inh)
CN(C)c1ccc(/C=N/N=C/c2ccccc2O)cc1	TWEAK-Fn14 inh 59
Cc1ccc(-c2cnn3c(N4CCOCC4)cc(C)nc23)cc1	TWEAK-Fn14 inh 84.6, TROY signal inh 73.4
CCN1CCCC1CNC(=O)c1ccc2c(c1)NC(=O)/C(=C\c1ccccc1Cl)S2 (centres undefined)	none (no result: MITF TRPM1 inh)
O=C(CSc1ncnc2c(-c3ccc(Cl)cc3)nsc12)c1ccccc1	TROY signal inh 57.3
CCOc1ccc(N=Nc2ccc(O)c3ncccc23)cc1	Shn3 3UTR inh 90, MITF TRPM1 inh 70
CCCCNC(=O)C1(C)CCC(=O)N1C1CC1 (centres undefined)	none (no result: LMP1 NFkB inh, MITF TRPM1 inh)
Cc1c(C(=O)Nc2cnccn2)oc2ccccc12	none
CC(=O)c1cccc(NC(=O)C(C)OC(=O)c2cccc(-n3cnnn3)c2)c1 (centres undefined)	none
NS(=O)(=O)c1ccc(N=Nc2ccc(O)c3ncccc23)cc1	Peg3 promoter 56.4
O=S(=O)(Cc1cc(Cl)nc(-c2ccncc2)n1)c1ccccc1	TROY signal inh 51
COc1cc(/C=C/C(=O)c2ccc(C)cc2)ccc1OCC#N	TWEAK-Fn14 inh 87, Peg3 promoter 103
COc1ccc(/C=C2/Sc3ccc(C(=O)NCCCN4CCOCC4)cc3NC2=O)cc1OC	Peg3 promoter 87.9
O=C(c1ccc2oc(CCCc3ccccc3)nc2c1)N1CCCC1	none
c1ccc(COc2ncnc3c2ncn3CCCNC2CCN(Cc3ccccc3)CC2)cc1	Peg3 promoter 61.4 (no result: MITF TRPM1 inh)
Cn1c(/C=C/c2ccc(Cl)cc2)c([N+](=O)[O-])c(=O)n(C)c1=O	TWEAK-Fn14 inh 56, MITF TRPM1 inh inconclusive
COc1ccccc1CNc1nc(NCc2ccc(C)cc2C)c2sccc2n1	none (no result: LMP1 NFkB inh, MITF TRPM1 inh)
COP(=O)(c1ccc(N(C)C)cc1)C(O)c1ccccc1 (centres undefined)	none
CCCC(=O)N(Cc1cc(=O)[nH]c2ccccc12)c1ccc(OC)cc1	none
C=CC(=O)Nc1cccc(Oc2ncnc3[nH]cc(-c4cnc5ccccc5c4)c23)c1	TWEAK-Fn14 inh 65, TROY signal inh 53
CC(C)Oc1ccc(Cl)cc1Nc1nc(NCCO)nc(N2CCCC2)n1	none
